In the library only some 1.5% were active in any assay of this set; here they are far more common.
RecA splice inh: inhibitors of M. tuberculosis RecA intein splicing | cell-free RecA intein splicing, fluorescence | inhibition, % (no concentration beside the values) | 290,000 tested, 0.75% active | AID 2221; in the data active means inhibition above about 30%
Target sequence (P9WHJ3 whole entry, looked up, canonical isoform): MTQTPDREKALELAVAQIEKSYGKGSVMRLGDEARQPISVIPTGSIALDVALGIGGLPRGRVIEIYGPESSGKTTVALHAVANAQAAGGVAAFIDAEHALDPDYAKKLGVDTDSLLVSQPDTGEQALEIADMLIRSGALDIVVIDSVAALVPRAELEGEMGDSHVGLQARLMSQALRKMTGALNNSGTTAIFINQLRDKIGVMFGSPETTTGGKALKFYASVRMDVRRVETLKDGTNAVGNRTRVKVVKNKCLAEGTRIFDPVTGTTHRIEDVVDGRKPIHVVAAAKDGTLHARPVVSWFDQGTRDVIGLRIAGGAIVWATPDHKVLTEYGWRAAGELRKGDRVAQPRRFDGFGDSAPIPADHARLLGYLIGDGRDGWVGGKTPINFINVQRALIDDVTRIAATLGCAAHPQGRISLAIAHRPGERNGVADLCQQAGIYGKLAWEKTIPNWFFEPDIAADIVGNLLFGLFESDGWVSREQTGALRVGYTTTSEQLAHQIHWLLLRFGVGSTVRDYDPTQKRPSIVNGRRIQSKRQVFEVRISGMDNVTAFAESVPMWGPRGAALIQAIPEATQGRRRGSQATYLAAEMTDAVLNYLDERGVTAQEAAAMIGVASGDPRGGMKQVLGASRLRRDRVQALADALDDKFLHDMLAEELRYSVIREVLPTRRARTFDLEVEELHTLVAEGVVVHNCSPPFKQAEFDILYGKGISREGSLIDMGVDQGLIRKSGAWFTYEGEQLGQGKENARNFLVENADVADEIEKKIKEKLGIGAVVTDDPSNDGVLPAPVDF
CCHF vOTU inh: CCHFV vOTU protease inhibition; inhibition, % at 11.5 µM; 370,000 tested, 0.55% active; Pep-AMC fluorescence; in the data active means inhibition above about 30%
VHR inh abs: DUSP3 (human) phosphatase inhibition; P51452; recombinant VHR phosphatase, pNPP absorbance; inhibition, % at 13.3 µM; 290,000 tested, 0.52% active; in the data active means inhibition above about 50%
3CLpro inhibitor: SARS-CoV 3CLpro protease inhibition. 290,000 tested, 0.14% active. P0C6X7. inhibition, % at 6 µM. recombinant SARS-CoV 3CLpro, quenched FRET peptide cleavage. AID 1706; in the data active means inhibition above about 12%
A number is an active result; – = inactive; · = not tested or not shown.

SMILES	RecA splice inh	CCHF vOTU inh	VHR inh abs	3CLpro inhibitor
CC(=O)Nc1ccc(C2=CC(=O)C[C@H](c3ccc4c(c3)OCO4)C2)cc1	·	–	·	·
Cc1ccc(C2c3c(oc4ccc(Cl)cc4c3=O)C(=O)N2CCCN2CCOCC2)o1 (stereo not given)	36	·	–	–
CN1CCCCC(NC(=O)c2ccc(Cl)cc2Cl)C1=O (stereo not given)	·	–	·	·
COc1ccc(S(=O)(=O)N(C)C[C@@H]2OCc3cn(nn3)CCCC(=O)N([C@H](C)CO)C[C@H]2C)cc1	·	–	·	·
COc1ccc(NC(=O)C2CC(=O)N(c3ccccc3C)C2)c(OC)c1 (stereo not given)	–	–	58	–
O=C(NC1CCCC1)C(c1cccnc1)N(Cc1ccccc1)C(=O)c1csnn1 (stereo not given)	·	–	53	–
CCCC(=O)Oc1ccc(C2NC(=O)c3ccccc3O2)cc1OC (stereo not given)	–	–	59.7	–
Cc1ccc(C)c(N(C(=O)c2csnn2)C(C(=O)NC2CCCCC2)c2ccccn2)c1 (stereo not given)	–	–	50	–
Cc1nn(-c2cccc(Cl)c2)c(Cl)c1/C=N/NC(=O)c1cccs1	–	–	54	–
Cc1ccc(C(=O)Nc2nnc(CC(=O)N/N=C/c3ccc(O)c(O)c3)s2)cc1	–	–	54.2	–
S=C(NCCCn1ccnc1)Nc1cccc(Cl)c1	–	–	–	–
CCOc1ccccc1NC1=NCC(=O)N1Cc1ccc(F)cc1	–	–	53.4	–
CCOc1cccc(C(c2c(C)n(C)n(-c3ccccc3)c2=O)c2c(C)n(C)n(-c3ccccc3)c2=O)c1OC	–	–	·	–
CC(C)(C)OC(=O)N[C@@H](Cc1ccccc1)c1nnc(S(=O)(=O)Cc2ccccc2)o1	·	–	–	–
Cn1nc([N+](=O)[O-])nc1Sc1nnc(-c2ccccc2)o1	32	–	–	–
CSc1ccccc1NC(=O)C1C2CCC(C2)C1C(=O)O (stereo not given)	–	–	52	–
Cc1onc(-c2c(Cl)cccc2Cl)c1C(=O)Nc1ccc2c(c1)OCCO2	·	–	–	–
CCCCCCCN(C(=O)CCl)c1cccc(C)c1	–	–	–	–
CC1C=CCC2C(=O)N(c3ccccc3OC(=O)c3ccco3)C(=O)C12 (stereo not given)	–	–	–	–
CCNC(=O)/C(C#N)=C/c1c(N(Cc2ccccc2)Cc2ccccc2)nc2ccccn2c1=O	–	–	–	–
CCOC(=O)c1c(CC(C)C)csc1NC(=O)C(C)C	–	–	–	–
Cc1ccc(S(=O)(=O)NN=Cc2c(O)ccc3ccccc23)cc1	·	–	·	·
Cn1c(=O)c(C(=O)NCCc2ccc(Cl)cc2)c(O)c2ccccc21	–	–	59.1	–
CCCn1c2ccccc2c2cn[nH]c(=O)c21	–	–	59	–
Cc1ccc(C2CC(c3cccs3)=NN2C(=O)CSC2=NCCS2)cc1 (stereo not given)	56.8	–	–	–
SMILES	RecA splice inh	CCHF vOTU inh	VHR inh abs	3CLpro inhibitor
Cn1cnc([N+](=O)[O-])c1Oc1cccc2ccccc12	36	–	–	–
COC(=O)[C@]12C[C@H](CC(=O)NCc3ccc(C)o3)C(=O)N(CCc3ccc(OC)c(OC)c3)C1=C[C@H](C(C)(C)C)O[C@@H]2C	·	–	·	·
Cc1ccc2c(c1)c1nnc(SCC(=O)Nc3ccc(N(C)C)cc3)nc1n2CC(=O)O	39.1	–	–	–
O=C(N/N=C/c1cccc([N+](=O)[O-])c1O)c1cccs1	–	–	56	–
O=C(O)CCN1C(=O)c2ccc(NC(=O)CCc3ccccc3)cc2C1=O	–	–	–	–
N#Cc1c(N)n[nH]c1CCCN	–	–	51	–
Cc1cc(C)nc(N2CCCC(C(=O)NC3CC3)C2)n1 (stereo not given)	–	–	53	–
COc1ccc(C)cc1N(C(=O)c1ccco1)C(C(=O)NC1CCCC1)c1ccc(N2CCOCC2)cc1 (stereo not given)	–	–	52	–
C[C@H](NS(=O)(=O)c1ccc(Cl)cc1)C(=O)OCC(=O)Nc1cc(S(=O)(=O)N2CCOCC2)ccc1Cl	·	–	·	·
COc1cccc(C(C(=O)NCc2ccccc2)N2CCN(c3cccc(C)c3C)CC2)c1OC (stereo not given)	·	–	·	·
Cc1ccc(NC(=O)c2cnc(SCC(=O)NCC3CCCO3)n(C)c2=O)cc1C (stereo not given)	50.8	–	·	·
O=C(Nc1cc(Cl)ccc1-n1cncn1)c1ccc([N+](=O)[O-])o1	–	–	·	·
COC(=O)N=Nc1c(O)[nH]c2ccc(Br)cc12	–	–	–	–
CC(Sc1nc2ccccc2c(=O)n1CC1CCCO1)C(=O)Nc1ccc(S(N)(=O)=O)cc1 (stereo not given)	–	–	·	·
CC1(C)CC(=O)C2=C(C1)Nc1[nH]n(-c3ccccc3)c(=O)c1C2c1ccc2c(c1)OCO2 (stereo not given)	68.7	–	–	–
COCCCN1C2=C(C(=O)CC(C)(C)C2)C(c2ccc(OC)c(OC)c2)C2=C1CC(C)(C)CC2=O	–	–	51	–

Source: PubChem BioAssay (several laboratories)
